The structures appear in SMILES notation. In all, about 360,000 compounds went through this assay and about 7,300 (2%) were called active. The list comes from a sample in which actives are over-represented; it also holds similar structures and randomly drawn compounds. A number with no mark means an inactive call. No stated cut-off is given here; in the data, active means inhibition above about 50%; inactive means the rest.

This test can be described thus: inhibitors of TWEAK-Fn14 signaling, primary screen, luciferase reporter cells, uHTS (AID 1159606). To be noted: TWEAK-stimulated Fn14 reporter cells, luciferase luminescence, 8 h; at 10 µM; active compounds read high. For orientation: In a reporter assay the amount or activity of a reporter protein is the signal.
Take `COc1ccc(OC)c(/C(C)=N\NC(=O)c2cc3cc(Cl)ccc3n2C)c1`: the inhibition is 5.37%. Then `COc1ccc(/C=N/NC(=O)C(C)N(c2ccc(OC)cc2)S(C)(=O)=O)cc1` (centres undefined), with 6.28%; and `COc1ccc(Cl)cc1C=CC=NNC(=O)c1ccncc1`, with -16.2%; and `CC(=O)NC(C(=O)NCC(N)=O)C(C)C` (centres undefined), with -1.22%. Then `Cc1ccc(OCC(=O)Nc2ccccc2Sc2ccc(Cl)cc2)c([N+](=O)[O-])n1`, with 13.7%; and `CC1(C)CCSC(/C=C/c2ccccc2)=N1`, with 71.7% (active); and `CC(C)=CCCC1(C)C=Cc2c(ccc3c2[nH]c2cc(O)c(C)cc23)O1` (centres undefined), with 67% (active). In the case of `CN(c1ccc(OCC(=O)OCC(=O)Nc2cccc([N+](=O)[O-])c2)cc1)S(=O)(=O)c1ccc(F)cc1`, the inhibition was -9.04%.

Take `CC(OC(=O)CNC(=O)c1ccc(Cl)c([N+](=O)[O-])c1)C(=O)NCc1ccco1` (centres undefined): the inhibition was -16.1%. Then `N/C(=N\OC(=O)c1ccc([N+](=O)[O-])cc1)c1ccccn1`, with 77.4% (active). In the case of `O=S(=O)(Cc1ccc(Cl)cc1Cl)c1ccc(Cl)cc1`, the inhibition was 12.1%. Then `O=C(NC(=O)c1ccccc1)Nc1ccccc1O`, with 50.8% (active); and `CCC(NC(=O)c1ccccc1NC(=O)c1ccccc1)C(=O)NNC(=O)CSc1nc2ccccc2o1` (centres undefined), with -0.91%. `CN(C(=O)Nc1ccc(Cl)cc1)n1cnc2ccccc2c1=O`: the inhibition was 1.4%. For `COc1ccc(-c2cc(C(=O)NCCCN3CCCC3=O)c3ccccc3n2)cc1OC`, the inhibition is -9.51%. For the compound `CN(C)/C=C/c1c(C#N)c(=O)ncn1Cc1ccccc1`, the inhibition is 1.93%.

Consider `COc1ccccc1C(=O)NCCn1cc(SCC(=O)NCc2ccco2)c2ccccc21`, for which the inhibition was 8.15%. The figure for `O=C(CCCl)Nc1ccc(S(=O)(=O)NCc2ccco2)cc1` is 13%; for `CCCC(CCC(=O)OC)(C(=O)OCC)c1csc(N)n1` (centres undefined) it is -16.1%; for `COc1cccc(N(CC(=O)NC2CCCCCC2)S(=O)(=O)c2ccccc2)c1` it is -34.4%. Regarding `Cc1nc(-c2ccc(NC(=O)c3cccs3)cc2)cs1`, the inhibition is 69% (active). The figure for `O=c1cc(CO)oc(C(Nc2cccc(C(F)(F)F)c2)c2ccccn2)c1O` (centres undefined) is -5.67%; for `O=C(NCc1ccccn1)[C@@H]1CCCN1C(=O)[C@@H]1CCCN1C(=O)c1ccccc1` it is 7.41%; for `O=C1NC(c2ccncc2)Nc2sc3c(c21)CCCC3` (centres undefined) it is -14.9%.

One may read the inhibition as the relative decrease from the control value, in per cent.

For the origin of these results see PubChem BioAssay AID1159606 (Sanford-Burnham Center for Chemical Genomics, 2016).
